High-throughput results as filed in PubChem BioAssay.
Only some compounds are listed: those with a hit (about 1.8% of all), similar ones and a draw of the others.
PrPC TRFRET – reduces human prion protein on the cell surface. 370,000 compounds, 0.43% hits. cell surface PrPC, TR-FRET read-out. AID 720596. P04156. inhibition, % at 13.8 µM; in the data active = inhibition above about 24%; note: 0% = median of the test wells and 100% = reference compound wells
DUSP3 inh – inhibitors of human VHR1 phosphatase (DUSP3); inhibition, % at 13.3 µM; recombinant VHR phosphatase, pNPP absorbance; AID 1654; 290,000 compounds, 0.52% hits; in the data active = inhibition above about 50%
Yp Topo-I inh – Y. pestis Topo-I inhibition via cleavage products. Y. pestis Topo-I cleavage product accumulation, plate reader. 360,000 compounds, 0.064% hits. activity, % at 10 µM; in the data active = activity above about 50%, passing the limit was not always enough; inconclusive = no clear call, values can overlap the other calls
MazEF act – MazEF (E. coli) toxin RNase activation; P0AE70; FAM/BHQ RNA-DNA oligo cleavage fluorescence, 5 h; activation, % at 20 µM; 350,000 compounds, 0.32% hits; in the data active = activation above about 50%
Vc quorum ag – quorum light induction in luxS cqsA deficient V. cholerae | V. cholerae BH1578 lux reporter, luminescence, 6 h | activation, % at 18.7 µM | 350,000 compounds, 0.16% hits | AID 588436; in the data active = activation mostly above about 9.7%, no sharp cut-off; inconclusive = no clear call, values can overlap the other calls; inactive = mostly below about 3.7%
CCHFV vOTU inh – blocks the CCHF virus ovarian tumor domain protease; CCHFV vOTU protease, Pep-AMC fluorescence; inhibition, % at 11.5 µM; 370,000 compounds, 0.55% hits; in the data active = inhibition above about 30%; note: 0% = vehicle wells with enzyme and 100% = no enzyme wells
PrPC TRFRET cf – cell surface PrPC inhibition, TR-FRET confirmation | shares compounds with PrPC TRFRET | cell surface PrPC level | inhibition, % at 13.8 µM | 1,500 compounds, 65% hits | AID 743200; in the data active = inhibition above about 25%
LD9 cytotox – counter-screen for PrPc inhibitors: cytotoxicity in LD9 cells; shares compounds with PrPC TRFRET; luminescence viability; inhibition, % at 13.8 µM; 1,500 compounds, 29% hits; in the data active = inhibition above about 9.5%
An asterisk follows results filed as active; i = inactive; ? = inconclusive; nt = no result given.

SMILES	PrPC TRFRET	DUSP3 inh	Yp Topo-I inh	MazEF act	Vc quorum ag	CCHFV vOTU inh	PrPC TRFRET cf	LD9 cytotox
CC(=O)Nc1cc(-c2ccoc2)cn2c(-c3ccccc3)cnc12	-8	nt	3	nt	i	13	nt	nt
COCCn1c(SCC(=O)Nc2cccc(NC(C)=O)c2)nc2c([nH]c3ccccc32)c1=O	29*	-19	36	-1	i	12	10	1
CCCC(=O)NC(c1ccccc1Cl)c1ccc2cccnc2c1O (centres undefined)	27*	13	-16	-2	-1	1	28*	34*
CC1CCN(c2ccc(C(=O)Nc3ccc4c(c3)OCO4)cc2[N+](=O)[O-])CC1	74*	10	6	3	i	17	77*	4
Cc1csc(NC(=O)CSc2nc(C(C)C)nc3c2c(=O)n(C)c(=O)n3C)n1	27*	29	2	6	-2	25	20	8
O=C(O)c1[nH]c2ccccc2c1NS(=O)(=O)c1ccc(F)cc1	-4	11	11	4	i	15	nt	nt
Cc1ccc2oc(C(=O)N(Cc3ccncc3)CC3CCCO3)c(C)c2c1 (centres undefined)	2	12	18	0	i	-3	nt	nt
CC(C)(C)CCNc1nc(-c2ccccn2)nnc1-c1ccccc1	28*	nt	nt	nt	nt	nt	27*	34*
Brc1cc(-c2ccccc2)nc(-c2ccccc2)n1	8	nt	-4	-7	i	6	nt	nt
COc1ccc2c(Cl)c(C(N)=O)sc2c1	79*	6	3	1	-1	11	99*	2
CCc1nc2ccccc2[nH]c1=O	37*	21	-3	6	0	2	0	-6
O=C(NCc1nnc2c3ccccc3c(-c3ccccc3)nn12)c1ccccc1Cl	-5	2	3	-1	i	-3	nt	nt
O=C(c1ccc(CNS(=O)(=O)c2ccc(Br)cc2)cc1)N1CCCCCC1	-10	-6	34	3	0	21	nt	nt
Cc1sc2ncnc(Sc3ccccc3C(=O)Nc3ccc(Br)cc3)c2c1C	25*	26	-10	-5	0	12	31*	-3
O=C(CNCc1ccccc1[N+](=O)[O-])N1CCC2(CC1)OCCO2	-6	nt	nt	nt	nt	2	nt	nt
O=C(Nc1ccc(F)cc1)Nc1cc(OCC(F)(F)F)cc(OCC(F)(F)F)c1	44*	21	1	42	0	-11	44*	27*
Cn1nnnc1Sc1ncnc2scc(-c3ccc(Br)cc3)c12	25*	nt	-4	11	i	4	27*	22*
CC(C)c1ccc2[nH]c3nc(SCC(=O)NC4CC4)nnc3c2c1	5	25	28	-9	0	2	nt	nt
O=C(CSc1nnc(-c2ccccc2)n1-c1ccc(Cl)cc1)c1ccccc1Br	7	nt	nt	nt	nt	0	nt	nt
CCCCCCCCN1C(=O)[C@@H](CC(=O)NCC23CC4CC(CC(C4)C2)C3)C[C@@]2(C(=O)OC)C1=C[C@H](COCc1ccccc1)O[C@@H]2C	-2	nt	nt	nt	nt	19	nt	nt
CCCC(=O)Nc1ccc(S(=O)(=O)N2CCc3ccccc32)cc1	1	nt	6	-5	-6	4	nt	nt
CCN1CCc2c(sc(NC(=O)c3ccc(S(=O)(=O)N4CCCCCC4)cc3)c2C(=O)NC)C1	52*	-9	8	-289	-1	17	-24	-3
CCCn1nnnc1NCc1c(Cl)cccc1Cl	2	18	-14	6	i	-6	nt	nt
N#C/C(=N/Nc1ccc(OC(F)(F)F)cc1)C(N)=S	26*	10	-7	2	0	14	38*	28*
COc1ccc(C(=O)Nc2cccc(C(=O)NCc3ccco3)c2)cc1	27*	-10	0	3	-1	-2	20	5
SMILES	PrPC TRFRET	DUSP3 inh	Yp Topo-I inh	MazEF act	Vc quorum ag	CCHFV vOTU inh	PrPC TRFRET cf	LD9 cytotox
COC(=O)C1=C(C)N(Cc2ccccc2C(F)(F)F)C(=NCc2ccc(C(F)(F)F)cc2)NC1c1cccc(C(F)(F)F)c1 (centres undefined)	1	nt	nt	nt	nt	19	nt	nt
CCCCCCc1c[nH]c2ccc(O)c(-c3ccccc3)c12	-7	nt	nt	nt	nt	6	nt	nt
Cc1ccc(C(=O)N2CCOCC2)cc1S(=O)(=O)N1CCCCC1	2	14	1	8	-2	3	nt	nt
CCOC(=O)Nc1ccc(C)cc1NC(=O)OCC	6	19	3	0	0	-2	nt	nt
CCCC(=O)N1CCC1(C)C(=O)Nc1cc(OC)ccc1OC (centres undefined)	nt	nt	9	nt	i	nt	nt	nt
c1ccc(-c2ccc(CNc3nc(-c4ccccn4)nnc3-c3ccccc3)cc2)cc1	29*	nt	nt	nt	nt	nt	37*	28*
CC(C)(C)C(=O)/C(=C/c1ccncc1)n1cncn1	34*	27	3	3	-1	-3	1	44*
Cc1ccc(NS(=O)(=O)c2ccc(Cl)c(C(=O)Nc3ccccc3-c3nc4ccccc4[nH]3)c2)cc1C	26*	1	0	3	0	-14	17	-3
CC(C)(C)c1ccc(OCC(=O)Nc2ccncc2)c(Br)c1	2	11	35	-4	0	6	nt	nt
COC(=O)[C@]12C[C@H](CC(=O)N3CCSCC3)C(=O)N(CCc3ccc(OC)c(OC)c3)C1=C[C@H](C(C)(C)C)O[C@@H]2C	2	nt	nt	nt	nt	5	nt	nt
C/C(=C\c1ccc(N)cc1)c1nc2ccccc2[nH]1	5	17	1	2	i	6	nt	nt
COCc1[nH]nc2c1C(c1ccc(F)cc1)N(c1ccc(OC)cc1)C2=O (centres undefined)	10	nt	nt	nt	nt	22	nt	nt
CCN(C(=O)COC(=O)c1c2c(nc3ccccc13)CCC2)c1c(N)n(Cc2ccccc2)c(=O)[nH]c1=O	-3	nt	15	-3	-3	1	nt	nt
CC(C)(C)c1csc(NC(=O)c2ccc(Cl)s2)n1	40*	14	-6	-2	0	18	45*	-9
O=C(N1CCOCC1)N1CC[C@H]2[C@H](CCCN2Cc2cc(F)cc(F)c2)C1	2	nt	nt	nt	nt	8	nt	nt
COc1cc(NC(=O)C2CCN(S(=O)(=O)c3ccc(Cl)cc3)CC2)ccc1-n1cnnn1	27*	22	-4	8	2	-5	21	15*
